Test results reported in PubChem BioAssay AID485353 (National Center for Advancing Translational Sciences (NCATS), 2010).
Screen size: about 330,000 compounds; about 610 (0.18%) were called active. Inconclusive results (about 2%) are left out. The sample as a whole holds a higher share of actives than the screen did. Unmarked numbers belong to inactive results. Calls come from the whole dose curve.

Assay: qHTS of Yeast-based Assay for SARS-CoV PLP; note: nearly all actives have a fitted effect of over 55% in size; for activity, positive = growth rescue: 0% is about no effect
Details: S. cerevisiae expressing SARS-CoV PLpro; Potency: growth rescue; series mostly up to 32.9 µM; activity, positive = growth rescue: at the top concentration
Potency is the fitted concentration of half-maximal effect.

| SMILES | Potency | activity, positive = growth rescue [%] |
| --- | --- | --- |
| COc1ccc(NC(=O)Nc2ccc3c(c2)C(=O)N([C@H](C)CO)C[C@H](C)[C@@H](CN(C)C(=O)Nc2ccc4c(c2)OCO4)O3)cc1 |  | -9 |
| COC(=O)C[n+]1cccc2ccccc21 |  | -1.62 |
| COC(=O)c1ccc(C(NC(=O)OCc2ccccc2)/C(C)=C/[C@@H](C)C(=O)NCc2ccc(OC)c(OC)c2)cc1 (stereo not given in full) |  | -0.683 |
| Cc1ccc(S(=O)(=O)n2cccc2CO)cc1 |  | 1.41 |
| COc1cccc(CNC(=O)CN(C)S(=O)(=O)c2ccc3c(c2)c(=O)n(C)c(=O)n3C)c1 | 3.55 µM (active) |  |
| CCN(C(=O)c1ccc(Br)cc1)c1ccccc1 |  | -0.842 |
| CCc1nccn1CCC(=O)N1CCCC(N2CCN(c3ccccc3F)CC2)C1 (stereo not given) |  | 5.56 |
| CCOC(=O)c1nn(-c2ccccc2F)c2nc(Nc3ccccc3)cc(=O)n12 |  | 19.8 |
| O=C(CN1C(=O)/C(=C\c2ccc(C(F)(F)F)cc2)Sc2ccccc21)NCc1ccco1 | 12.6 µM (active) |  |
| COc1cccc(/C=N/NC(=O)c2[nH]nc3c2CCc2ccccc2-3)c1O | 6.31 µM (active) |  |
| CCOc1cccc(-c2nnc(SCC(=O)NC3CC3)n2C)c1 |  | -1.58 |
| CN(CC(=O)Nc1ccc(S(=O)(=O)N2CCCC2)cc1)Cc1ccc(Cl)c(Cl)c1 |  | -24.7 |
| CCC1CCCCN1C(=O)CSc1nc2c(c(=O)n1C)SC(C)C2 (stereo not given) |  | -2.93 |
| O=C(CN1C(=O)NC2(CCCCCCC2)C1=O)NCc1ccc(F)cc1 |  | -2.13 |
| COc1ccc(CNC(=O)c2c[nH]c3c(OC)cc(OC)cc3c2=O)cc1 |  | 2.43 |
| Cc1[nH]n(-c2ccccc2)c(=O)c1/C=N/NC(=O)c1ccoc1C | 2.51 µM (active) |  |
| CC1CN(C(=S)Nc2ccccc2F)CC(C)O1 (stereo not given) |  | 0.954 |
| CCCCNS(=O)(=O)CCNCc1ccccc1OC |  | 9.04 |
| COc1ccc(N(CCC(=O)NCCc2ccccc2)S(=O)(=O)c2ccc(C)cc2C)cc1 |  | -9.76 |
| CCCCC(=O)N(c1ccc(OC)cc1)C1C=CS(=O)(=O)C1 (stereo not given) |  | -1.73 |
| Nc1nonc1-n1nnc(C(=O)N/N=C/c2c[nH]c3ccccc23)c1-c1ccccc1 |  | 2.38 |
| O=C(CCc1nnc(CCCCc2ccccc2)o1)NC(c1cccnc1)C(F)(F)F (stereo not given) |  | 0.42 |
| COc1ccc(-c2cc(=O)oc3cc(OC(C)C(=O)NCC4CCC(C(=O)O)CC4)ccc23)cc1 (stereo not given) |  | -11 |
| CCn1c(=O)c(=O)n(CC)c2cc(N3CCCCC3)c(NC(=O)c3ccc(Cl)cc3)cc21 |  | -8.37 |
| O=C(CSc1cccc2cccnc12)N/N=C/c1cccnc1 |  | 2.68 |
| Cc1ccc2occ(/C=N/NC(=O)c3ccccc3C)c(=O)c2c1 |  | -12.5 |
| Cc1cc(C)nc(N/N=C/c2c(CO)cnc(C)c2O)n1 |  | 0.145 |
| O=C(NN1C(=O)C2C(C1=O)C1C=CC2C12CC2)c1ccccc1Cl (stereo not given) |  | 0.328 |
| COC(=O)c1scc(C)c1NC(=O)CSc1ccc(Cl)cc1 | 0.708 µM (active) |  |
| CC(C)/C=N/NC(=O)c1cc(Br)ccc1O | 10 µM (active) |  |
